From PubChem BioAssay
The list is not random: actives were taken first. Their share in the collection is about 15%.
DT40 TDP1 CPT – growth inhibition of DT40 Tdp1-/-;hTDP1 cells with camptothecin (screen for TDP1 inhibitors); chicken DT40 Tdp1-/-;hTDP1 cells + 20 nM CPT, ATP luminescence, 48 h; Potency, µM (titrated, usually from 46.2 µM), inactives show at the top dose activity change, negative = growth inhibition, actives largely listed as inhibitors; actives 12% (n = 420,000); note: nearly all actives have a fitted effect of over 55% in size
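Chicken DT40 Tdp1-/- cells complemented with human TDP1, 400 cells/well, exposed to compounds plus 20 nM camptothecin for at least 48 h at 37 C; viability read as ATP content by CellTiter-Glo luminescence.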
ELG1 repair inh – ELG1-dependent DNA repair inhibition | HEK293T ELG1-luciferase reporter, luminescence, 16 h; DNA damage induced by 5-fluorouridine | Potency, µM (series often up to 46.1 µM), inactives show at the top dose activity change, negative = inhibition, most hits filed as inhibitors | actives 2.3% (n = 330,000); note: nearly all actives have a fitted effect of over 55% in size
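5-Fluorouridine DNA damage + compound/DMSO, 2,000 cells/well, 16 h, 37 °C/5% CO2. ONE-Glo, 30 min RT, luminescence. Readout = decrease in reporter signal.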
ALOX12 inh – inhibitors of human 12S-lipoxygenase ALOX12; Potency, µM (top dose mostly 108 µM), inactives show at the highest dose activity change, negative = inhibition, usual class: inhibitors; AID 1671190; P18054; actives 1.1% (n = 580,000); purified 12hLO, xylenol orange hydroperoxide absorbance
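Hydroperoxide product was detected by ferrous iron/xylenol orange as the 573 to 405 nm absorbance ratio. Arachidonic acid at 40 uM (final) was turned over for 30 min at room temperature by 150 nM human 12hLO, pH 7.0 Hepes buffer, after 15 min compound preincubation.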
RORgamma inh – blocks mouse ROR gamma transcriptional activity; P51450; Drosophila S2 Gal4-RORgamma UAS-luciferase reporter, 20 h; Potency, µM (doses to about 53.6 µM), without a hit: at the top dose activity change, negative = inhibition, usual class: inhibitors; actives 5.4% (n = 310,000); AID 2551; note: nearly all actives have a fitted effect of over 60% in size
Target sequence (P51450 whole entry, looked up, the tested form may be a part): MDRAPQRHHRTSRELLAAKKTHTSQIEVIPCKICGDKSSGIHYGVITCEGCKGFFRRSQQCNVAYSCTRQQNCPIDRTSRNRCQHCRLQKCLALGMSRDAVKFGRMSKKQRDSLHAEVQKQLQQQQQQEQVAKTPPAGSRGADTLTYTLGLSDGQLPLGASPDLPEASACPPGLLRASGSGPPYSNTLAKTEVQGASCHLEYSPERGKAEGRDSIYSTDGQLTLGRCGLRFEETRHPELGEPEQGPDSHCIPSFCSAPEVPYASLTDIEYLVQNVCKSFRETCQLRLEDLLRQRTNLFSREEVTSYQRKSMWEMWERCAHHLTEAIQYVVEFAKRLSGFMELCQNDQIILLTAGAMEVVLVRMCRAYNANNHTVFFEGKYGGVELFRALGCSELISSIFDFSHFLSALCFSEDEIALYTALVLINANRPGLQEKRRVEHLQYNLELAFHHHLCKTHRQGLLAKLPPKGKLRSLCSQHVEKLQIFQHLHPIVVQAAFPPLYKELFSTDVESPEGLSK
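Stably transfected Drosophila Schneider cells are the test system, with ROR gamma fused to Gal4 and luciferase under UAS control; luminescence is read after 20 hr of 700 uM copper sulfate induction at ambient temperature.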
VP16 counter – inhibits Gal4-VP16 luciferase reporter, ROR gamma counter-screen; Drosophila S2 Gal4-VP16 UAS-luciferase, luminescence, 20 h; Potency, µM (top dose mostly 53.6 µM), without a hit: top-dose activity, negative = inhibition, most hits filed as inhibitors; actives 3.5% (n = 310,000); AID 2546;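 note: Gal4-VP16 expression switched on by copper sulfate through the metallothionein promoter; nearly all actives have a fitted effect of over 50% in size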
DT40 TDP1 no CPT – qHTS for Inhibitors of human tyrosyl-DNA phosphodiesterase 1 (TDP1): qHTS in cells in absence of CPT; DT40 Tdp1-/- hTDP1 cells, no CPT, ATP luminescence, 48 h; AID 686978, 2013; actives 15% (n = 420,000); Potency, µM (series often up to 46.2 µM), for the others: at the highest dose activity change, negative = growth inhibition, usual class: inhibitors; note: nearly all actives have a fitted effect of over 55% in size
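Seeded 400 DT40-hTDP1 cells/well (vehicle DMSO, no 20 nM CPT); pinned compounds; ≥48 hr at 37 °C; CellTiter-Glo luminescence as viability measure.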
Numbers without * were called inactive; [ ] = dose if it differs, or a comment. Calls come from the whole dose curve; as a rule, active = well fitted curve in the direction sought with a large enough effect; inconclusive = small, poorly fitted or top-dose-only effect, or another doubt; inactive = no such curve, though single readings can be large; an effect the other way counts as inactive or inconclusive. % is set by controls: 0 for no effect and ±100 for the full control effect; potency is the fitted concentration of half-maximal effect.

Screening CC(C)C(C)(C#N)NC(=O)CSc1n[nH]c(-c2ccc(Br)cc2)n1 (centres undefined) returned ALOX12 inh -26%.
For Cc1ccc(C2=NC3(CCN(C(=O)c4ccc5[nH]ccc5c4)CC3)ON2)cc1 the results were ALOX12 inh 2%.
Screening CC1=C(C(=O)OCc2ccccc2)C(c2cccnc2)n2ncnc2N1 (centres undefined) returned DT40 TDP1 CPT 18µM*, ELG1 repair inh -13%, ALOX12 inh 0%, RORgamma inh 12%, VP16 counter -2% and DT40 TDP1 no CPT 15µM*.
Cc1nnc(SCC(=O)N2N=C(c3ccc(Cl)cc3)CC2c2ccco2)[nH]c1=O (centres undefined) was read as DT40 TDP1 CPT 15µM*, ELG1 repair inh inconclusive, ALOX12 inh inconclusive, RORgamma inh 12%, VP16 counter -11%[10 µM] and DT40 TDP1 no CPT inconclusive.
Screening CN=c1scc(-c2ccccc2)n1/N=C/c1ccsc1 returned ALOX12 inh 2%.
CN(C(=O)c1ccc(NC(=O)C2CCCN(C(=O)OC(C)(C)C)C2)cc1)C1CCCC1 (centres undefined) was read as DT40 TDP1 CPT inconclusive, ELG1 repair inh inconclusive, ALOX12 inh -2% and DT40 TDP1 no CPT inconclusive.
`CCC(C(=O)Nc1ccc(C)c(Cl)c1)n1c(=O)c(-c2ccccc2NC(C)=O)nc2ccccc21` (centres undefined) gave DT40 TDP1 CPT 21µM*, ALOX12 inh -17% and DT40 TDP1 no CPT 13µM*.
For COc1ccc(CNC(=O)c2cc3cccc4c3n2CC(C)S4)c(OC)c1 (centres undefined) the results were DT40 TDP1 CPT 9.2µM*, ALOX12 inh -13% and DT40 TDP1 no CPT 5.2µM*.
`COc1ccc(-n2nnc3c(SCC(=O)NCc4ccco4)ncnc32)cc1` gave DT40 TDP1 CPT inconclusive, ELG1 repair inh -10%, ALOX12 inh 14%, RORgamma inh -28%, VP16 counter -12% and DT40 TDP1 no CPT 2.9µM*.
Screening NC(=S)N/N=C1\CCSc2ccc(Cl)cc21 returned DT40 TDP1 CPT 21µM*, ELG1 repair inh inconclusive, ALOX12 inh 0%, RORgamma inh 2µM*, VP16 counter 10µM* and DT40 TDP1 no CPT 18µM*.
COc1ccc(Nc2cccc(CN3CCCC(C)(NC(C)=O)C3)c2)cc1 (centres undefined) was read as ALOX12 inh -15%[176 µM].
CCOc1ccccc1CNC(=O)[C@@]12CCCC[C@H]1N(CCOC)C(=O)CC2 was read as ALOX12 inh 27%.
Screening CC(C)CNC(=O)c1ccc2c(c1)NC(C)(COc1ccc3[nH]ccc3c1)CO2 (centres undefined) returned ALOX12 inh -1%[176 µM].
Screening COc1ccccc1Nc1nn2c(=O)c3ccc(C(=O)NCc4ccc(F)cc4)cc3nc2s1 returned DT40 TDP1 CPT 3.7µM*, ALOX12 inh inconclusive and DT40 TDP1 no CPT 2.3µM*.
CC(=O)Nc1ccc(NC(=O)CCc2c(C)noc2C)cc1 was read as DT40 TDP1 CPT 1%, ELG1 repair inh 4%, ALOX12 inh 15% and DT40 TDP1 no CPT 12%.
For CCOC(CCNC(=O)c1cc2c(=O)[nH]c3ccccc3c2s1)OCC the results were DT40 TDP1 CPT inconclusive, ELG1 repair inh -12%, ALOX12 inh 4%, RORgamma inh 5%, VP16 counter -3% and DT40 TDP1 no CPT inconclusive.
Cc1ccc2nc(-c3ccccc3)c(Cc3ccccc3C(F)(F)F)n2c1 was read as DT40 TDP1 CPT 16µM*, ALOX12 inh -1% and DT40 TDP1 no CPT inconclusive.
Screening O=C(c1ccco1)N1CCN(Cc2cccc3ccccc23)CC1 returned DT40 TDP1 CPT 8.2µM*, ELG1 repair inh inconclusive, ALOX12 inh inconclusive, RORgamma inh 25%, VP16 counter 7% and DT40 TDP1 no CPT inconclusive.
For Cc1ccc(-c2n[nH]c3c2CCC3)cc1 the results were DT40 TDP1 CPT -11%, ELG1 repair inh inconclusive, ALOX12 inh -20%, RORgamma inh 0%, VP16 counter inconclusive and DT40 TDP1 no CPT 5%.
For Cc1ccc(S(=O)(=O)N2CCN(C(=O)CSC(=S)N3CCCC3)CC2)c(C)c1 the results were DT40 TDP1 CPT 5.2µM*, ELG1 repair inh inconclusive, ALOX12 inh 1% and DT40 TDP1 no CPT 3.3µM*.
`CN1C(=O)CO[C@H]2CN(c3ccc(C#N)cn3)C[C@H]21` gave ALOX12 inh -6%[176 µM].
CC(C)Oc1ccc(Br)cc1/C=N\NC(N)=S was read as DT40 TDP1 CPT inconclusive, ELG1 repair inh -13%, ALOX12 inh 40µM*, RORgamma inh 2µM*, VP16 counter 5µM* and DT40 TDP1 no CPT 16µM*.
Screening Clc1ccccc1Nc1ncnc2c1nc1n2CCCCC1 returned DT40 TDP1 CPT 8.2µM*, ALOX12 inh -14% and DT40 TDP1 no CPT inconclusive.
Screening Cc1ccsc1C(=O)N1CCC(N2C[C@H](O)C[C@H]2C(=O)NC2CCCCC2)CC1 returned ALOX12 inh 70%.
Screening Cn1c(SCCC(=O)Nc2sccc2C#N)nnc1-c1ccccc1F returned ALOX12 inh 19%.
CCc1ccc(S(=O)(=O)c2nnn3c2nc(Nc2ccc(NC(C)=O)cc2)c2sccc23)cc1 was read as DT40 TDP1 CPT 23µM*, ALOX12 inh inconclusive and DT40 TDP1 no CPT inconclusive.
For Cc1cc(C)nc(N/N=C/c2ccccc2OCc2ccccc2)n1 the results were DT40 TDP1 CPT inconclusive, ELG1 repair inh inconclusive, ALOX12 inh -13%, RORgamma inh 8.9µM*, VP16 counter inconclusive and DT40 TDP1 no CPT inconclusive.
For CCCCN(C)CCNC(=O)c1cc2c(=O)n(C)c3ccccc3c2n1C the results were DT40 TDP1 CPT inconclusive, ALOX12 inh -5% and DT40 TDP1 no CPT 23µM*.
